PubChem BioAssay (EPA / NIEHS)
Active and inactive are the calls of the source. How the source made its calls: active means hit-call score of the fitted dose curve at least 0.9, where 1 is the maximum; inactive means score below 0.9.

Legend:
[1] = ATG_GLI_CIS: Attagene CIS-FACTORIAL HepG2 Assay for human Zinc Finger Protein GLI1 (AID 2282945); details: HepG2, Attagene cis-factorial reporter mRNA, GLI element; actives raise or lower the signal
How it was run: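 Bidirectional curve fits relative to DMSO, using reporter mRNA levels from RT-PCR plus capillary electrophoresis. Cells were HepG2 transiently carrying cis-regulated reporter constructs, harvested 24 h after dosing.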

[2] = target: Bile acid receptor (Homo sapiens) (UniProt Q96RI1); assay: ATG_IR1_CIS: Attagene CIS-FACTORIAL HepG2 Assay for human Nuclear Receptor Subfamily 1 Group H Member 4 (NR1H4), IR1 submotif (AID 2282946); details: IR1 reporter transcription, actives raise or lower the signal
How it was run: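 HepG2 cells transiently transfected with multiplexed cis-element reporter units read endogenous transcription factor activity. After 24 h compound exposure, reporter mRNA was quantified by RT-PCR, fluorescent labelling, HpaI digestion and capillary electrophoresis; bidirectional fitting versus DMSO baseline.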

[3] = ATG_GRE_CIS: Attagene CIS-FACTORIAL HepG2 Assay for human Glucocorticoid Response Elements (GRE) (AID 2282947); details: HepG2 GRE cis-reporter, Attagene multiplex mRNA; actives raise or lower the signal
How it was run: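 Multiplexed cis-reporter mRNA induction, HepG2, 24 h post-dose. RT-PCR, FAM-labelled, HpaI-digested amplicons by CE. Bidirectional fit vs DMSO.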

[4] = ATG_ISRE_CIS: Attagene CIS-FACTORIAL HepG2 Assay for human Interferon Regulatory Factor 1 (IRF1) binding to an Interferon-Stimulated Response Element (ISRE) (AID 2282948); details: HepG2 ISRE cis-reporter (Attagene), mRNA transcription readout; actives raise or lower the signal
How it was run: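 Signal reflects induction or loss of ISRE-linked reporter mRNA in transiently transfected HepG2 cells after a 24 h treatment, detected by fluorescent RT-PCR fragments on capillary electrophoresis and normalised to DMSO.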

[5] = ATG_M_32_CIS: Attagene CIS-FACTORIAL HepG2 Assay for M32 Transcription Factor (Internal Marker) (AID 2282949); details: HepG2 Attagene cis-factorial M32 reporter, mRNA; actives raise or lower the signal;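 further: background control marker of the multiplexed CIS panel rather than a real target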
How it was run: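 Using DMSO as baseline, bidirectional curve fits were applied to reporter mRNA signals. These came from transiently transfected HepG2 cells exposed for 24 h, with RNA analysed by RT-PCR, FAM primer extension, HpaI digestion and CE.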

[6] = ATG_M_06_CIS: Attagene CIS-FACTORIAL HepG2 Assay for M06 Transcription Factor (Internal Marker) (AID 2282950); details: HepG2 Attagene CIS-FACTORIAL M06 internal marker reporter; actives raise or lower the signal
How it was run: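 Cells (HepG2, transiently carrying cis-driven reporter units) receive chemical for 24 h before RNA isolation. Reporter cDNA is PCR-amplified, FAM-labelled by primer extension, HpaI-digested and sized on a capillary analyser.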

[7] = target: Hypoxia-inducible factor 1-alpha (Homo sapiens) (UniProt Q16665); assay: ATG_HIF1a_CIS: Attagene CIS-FACTORIAL HepG2 Assay for human Hypoxia Inducible Factor 1 (HIF1A) (AID 2282951); details: HepG2 Attagene cis-factorial HIF1a reporter transcription; actives raise or lower the signal
How it was run: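 RT-PCR/capillary electrophoresis fluorescence readout of reporter transcripts from endogenous-TF-driven cis elements in transfected HepG2 cells, 24 h exposure; activity fitted in both directions against DMSO controls.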

[8] = target: Hepatocyte nuclear factor 6 (Homo sapiens) (UniProt Q9UBC0); assay: ATG_HNF6_CIS: Attagene CIS-FACTORIAL HepG2 Assay for human Hepatocyte Nuclear Factor 6 (HNF6) (AID 2282952); details: HepG2 Attagene cis-factorial HNF6 reporter transcription; actives raise or lower the signal
How it was run: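 First, HepG2 cells were transfected with the multiplexed cis reporter library and dosed with chemical for 24 h. Next, RNA was reverse-transcribed, PCR-amplified and fluorescently labelled. Finally, HpaI-digested fragments were read by capillary electrophoresis.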

[9] = ATG_MRE_CIS: Attagene CIS-FACTORIAL HepG2 Assay for human Metal Responsive Element (MRE) (AID 2282954); details: HepG2 MRE cis-reporter transcription, Attagene multiplex; actives raise or lower the signal
How it was run: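 Multiplexed cis-reporter assay in human HepG2 liver cells, 24 h incubation with test chemical. Reporter transcripts measured by RT-PCR and capillary electrophoresis; values from bidirectional curve fitting versus DMSO.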

[10] = ATG_PBREM_CIS: Attagene CIS-FACTORIAL HepG2 Assay for human Phenobarbital-responsive Enhancer Module (PBREM) (AID 2282955); details: HepG2 PBREM cis-reporter, Attagene multiplexed transcription; actives raise or lower the signal
How it was run: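 Reporter mRNA read by RT-PCR, 6-FAM primer extension, HpaI digestion and capillary electrophoresis. Transfected HepG2 cells, 24 h compound exposure. Gain or loss of signal fitted bidirectionally relative to DMSO baseline.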

[11] = target: Paired box protein Pax-6 (Homo sapiens) (UniProt P26367); assay: ATG_Pax6_CIS: Attagene CIS-FACTORIAL HepG2 Assay for human Paired Box 6 (PAX6) (AID 2282956); details: HepG2 CIS-FACTORIAL PAX6 reporter transcription, RNA readout; actives raise or lower the signal
How it was run: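 Values derive from bidirectional curve fitting of reporter mRNA signal relative to DMSO. HepG2 cells bearing transfected cis-regulated MRTUs were exposed for 24 h; transcripts were read by RT-PCR and capillary electrophoresis.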

[12] = ATG_PXRE_CIS: Attagene CIS-FACTORIAL HepG2 Assay for human Pregnane X Receptor Element (PXRE) (AID 2282957); details: HepG2 Attagene CIS-FACTORIAL PXRE reporter, mRNA; actives raise or lower the signal
How it was run: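 After a 24 h chemical incubation, total RNA from transfected HepG2 cells was reverse-transcribed and reporter cDNA amplified, FAM-labeled, HpaI-digested and sized by capillary electrophoresis. DMSO served as baseline for bidirectional curve fitting.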

[13] = ATG_RORE_CIS: Attagene CIS-FACTORIAL HepG2 Assay for human RAR-related Orphan Receptor Element (RORE) (AID 2282959); details: HepG2 Attagene cis-factorial RORE reporter, mRNA; actives raise or lower the signal
How it was run: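 Readout: fluorescent reporter mRNA by RT-PCR plus capillary electrophoresis, 24 h after dosing transfected HepG2 cells. Endogenous transcription factor activity on a cis promoter element is measured. Gain or loss of signal fitted against DMSO.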

[14] = ATG_Sox_CIS: Attagene CIS-FACTORIAL HepG2 Assay for human SRY-box transcription factor (SOX) (AID 2282960); details: HepG2 Attagene cis-factorial SOX reporter, mRNA; actives raise or lower the signal
How it was run: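 Read-out: fluorescent RT-PCR products of SOX1-linked reporter transcripts resolved by capillary electrophoresis, fitted bidirectionally against DMSO. Transiently transfected HepG2 cells, 24 h after chemical exposure, endogenous transcription factor activity.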

[15] = target: Transcription factor Sp1 (Homo sapiens) (UniProt P08047); assay: ATG_Sp1_CIS: Attagene CIS-FACTORIAL HepG2 Assay for human Specificity Protein 1 (Sp1) (AID 2282961); details: HepG2 Sp1 cis-reporter transcription, actives raise or lower the signal
How it was run: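 Read-out: fluorescence of 6-FAM-labeled, HpaI-digested RT-PCR products separated by capillary electrophoresis. HepG2 cells carried transfected cis-element reporter units and were exposed to chemicals for 24 h; gain or loss of signal fitted relative to DMSO.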

[16] = ATG_SREBP_CIS: Attagene CIS-FACTORIAL HepG2 Assay for human Sterol Regulatory Element Binding (SREBP) (AID 2282962); details: HepG2 Attagene cis-factorial SREBP reporter, mRNA; actives raise or lower the signal
How it was run: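 Values derive from bidirectional curve fitting with DMSO as baseline. The underlying measurement is reporter mRNA from cis-element-regulated units in transiently transfected HepG2, quantified by RT-PCR and capillary electrophoresis after 24 h exposure.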

[17] = target: Signal transducer and activator of transcription 3 (Homo sapiens) (UniProt P40763); assay: ATG_STAT3_CIS: Attagene CIS-FACTORIAL HepG2 Assay for human Signal Transducer and Activator of Transcription 3 (STAT3) (AID 2282963); details: HepG2, Attagene cis-factorial STAT3 reporter transcription; actives raise or lower the signal
How it was run: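 Cis-factorial format: endogenous transcription factors in HepG2 drive transfected reporter units. After 24 h treatment, reporter RNA was reverse-transcribed, amplified, FAM-labelled and HpaI-digested before CE analysis; activity scored in both directions against DMSO.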

[18] = ATG_TA_CIS: Attagene CIS-FACTORIAL HepG2 Assay for human TA Basal Promoter (AID 2282964); details: HepG2 Attagene CIS-factorial TA basal promoter reporter; actives raise or lower the signal
How it was run: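 Background internal-marker endpoint from a 52-component HepG2 cis-reporter panel. Cells treated 24 h; reporter transcripts quantified via RT-PCR and CE fluorescence against DMSO baseline.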

[19] = target: Heat shock factor protein 1 (Homo sapiens) (UniProt Q00613); assay: ATG_HSE_CIS: Attagene CIS-FACTORIAL HepG2 Assay for human Heat Shock Transcription Factor 1 (HSE) (AID 2282953); details: HepG2 HSE cis-reporter, Attagene RNA transcription; actives raise or lower the signal
How it was run: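 Liver-derived HepG2 cells carry transiently introduced multiple reporter units governed by cis promoters. Reporter RNA measured 24 h post-dose through reverse transcription, PCR amplification, fluorescent labelling and capillary electrophoresis, normalised to DMSO.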

[20] = ATG_PPRE_CIS: Attagene CIS-FACTORIAL HepG2 Assay for human Peroxisome Proliferator-activated Response Element (PPRE) (AID 2282958); details: HepG2 PPRE cis-element reporter, Attagene transcription factor profiling; actives raise or lower the signal
How it was run: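 Read-out: fluorescent reporter mRNA fragments resolved by capillary electrophoresis after RT-PCR. HepG2 cells carried transiently transfected PPRE-driven cis reporter constructs and were dosed for 24 h; gain or loss of signal fitted relative to DMSO.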

Measured: AC50

Sequence of Bile acid receptor (Homo sapiens) (Q96RI1 whole entry, looked up): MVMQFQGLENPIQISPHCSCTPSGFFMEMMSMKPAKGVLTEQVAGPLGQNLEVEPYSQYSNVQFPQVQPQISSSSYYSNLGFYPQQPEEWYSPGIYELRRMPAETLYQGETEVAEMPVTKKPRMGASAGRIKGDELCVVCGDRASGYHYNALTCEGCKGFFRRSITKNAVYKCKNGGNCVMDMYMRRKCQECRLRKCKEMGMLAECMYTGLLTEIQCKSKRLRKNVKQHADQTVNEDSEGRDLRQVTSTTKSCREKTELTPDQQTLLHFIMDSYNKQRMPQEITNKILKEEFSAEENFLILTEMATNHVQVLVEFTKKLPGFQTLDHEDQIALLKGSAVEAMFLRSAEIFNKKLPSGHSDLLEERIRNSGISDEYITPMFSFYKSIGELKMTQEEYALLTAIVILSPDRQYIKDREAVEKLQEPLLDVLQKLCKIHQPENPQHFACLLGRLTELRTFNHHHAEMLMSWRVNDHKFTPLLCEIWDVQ
Sequence of Signal transducer and activator of transcription 3 (Homo sapiens) (P40763 whole entry, looked up): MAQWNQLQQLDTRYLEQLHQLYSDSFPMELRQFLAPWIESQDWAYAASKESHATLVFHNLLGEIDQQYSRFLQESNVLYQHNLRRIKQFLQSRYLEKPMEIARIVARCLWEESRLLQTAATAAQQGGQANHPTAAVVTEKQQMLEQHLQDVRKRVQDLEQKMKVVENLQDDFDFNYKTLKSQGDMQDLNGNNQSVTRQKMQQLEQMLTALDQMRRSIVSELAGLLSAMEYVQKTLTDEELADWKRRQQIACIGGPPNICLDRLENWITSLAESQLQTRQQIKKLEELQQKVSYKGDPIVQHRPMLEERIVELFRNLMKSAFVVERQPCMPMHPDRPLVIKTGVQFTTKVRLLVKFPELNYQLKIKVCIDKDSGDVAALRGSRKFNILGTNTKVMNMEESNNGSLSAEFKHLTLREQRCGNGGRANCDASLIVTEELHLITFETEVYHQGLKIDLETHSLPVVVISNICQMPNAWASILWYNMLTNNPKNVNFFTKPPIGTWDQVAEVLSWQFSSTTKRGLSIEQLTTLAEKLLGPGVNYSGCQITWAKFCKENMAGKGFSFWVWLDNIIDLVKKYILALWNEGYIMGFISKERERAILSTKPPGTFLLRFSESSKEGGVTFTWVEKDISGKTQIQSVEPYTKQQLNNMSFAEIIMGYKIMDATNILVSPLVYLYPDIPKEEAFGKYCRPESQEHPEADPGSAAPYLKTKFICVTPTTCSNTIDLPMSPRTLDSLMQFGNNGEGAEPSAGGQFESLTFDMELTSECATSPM
Sequence of Heat shock factor protein 1 (Homo sapiens) (Q00613 whole entry, looked up): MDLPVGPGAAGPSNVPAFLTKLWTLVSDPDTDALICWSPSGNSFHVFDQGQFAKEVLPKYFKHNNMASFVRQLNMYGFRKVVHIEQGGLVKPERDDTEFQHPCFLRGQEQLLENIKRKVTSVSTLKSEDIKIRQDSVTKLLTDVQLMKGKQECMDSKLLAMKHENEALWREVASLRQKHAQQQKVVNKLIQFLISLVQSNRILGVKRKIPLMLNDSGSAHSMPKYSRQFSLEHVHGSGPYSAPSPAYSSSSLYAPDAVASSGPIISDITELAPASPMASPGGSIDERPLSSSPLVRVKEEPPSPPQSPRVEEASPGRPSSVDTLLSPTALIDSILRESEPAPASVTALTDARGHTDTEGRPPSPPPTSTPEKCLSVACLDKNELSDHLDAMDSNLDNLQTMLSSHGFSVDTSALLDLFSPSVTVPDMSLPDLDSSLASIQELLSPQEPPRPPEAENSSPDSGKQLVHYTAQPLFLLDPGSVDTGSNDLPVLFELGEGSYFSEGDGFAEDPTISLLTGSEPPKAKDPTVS
Sequence of Paired box protein Pax-6 (Homo sapiens) (P26367 whole entry, looked up): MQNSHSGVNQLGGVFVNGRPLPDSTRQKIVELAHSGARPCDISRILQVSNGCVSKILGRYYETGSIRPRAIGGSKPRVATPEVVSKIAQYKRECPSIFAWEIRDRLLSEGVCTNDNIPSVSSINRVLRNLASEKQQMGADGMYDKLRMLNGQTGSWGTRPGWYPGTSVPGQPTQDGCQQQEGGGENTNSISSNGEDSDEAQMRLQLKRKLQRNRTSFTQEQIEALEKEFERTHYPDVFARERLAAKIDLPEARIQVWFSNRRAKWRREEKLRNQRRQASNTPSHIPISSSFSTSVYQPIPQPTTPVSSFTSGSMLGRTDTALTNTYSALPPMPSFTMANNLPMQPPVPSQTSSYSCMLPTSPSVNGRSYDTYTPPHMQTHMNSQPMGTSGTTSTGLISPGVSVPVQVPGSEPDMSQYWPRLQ
Sequence of Hepatocyte nuclear factor 6 (Homo sapiens) (Q9UBC0 whole entry, looked up, the tested form may be a part): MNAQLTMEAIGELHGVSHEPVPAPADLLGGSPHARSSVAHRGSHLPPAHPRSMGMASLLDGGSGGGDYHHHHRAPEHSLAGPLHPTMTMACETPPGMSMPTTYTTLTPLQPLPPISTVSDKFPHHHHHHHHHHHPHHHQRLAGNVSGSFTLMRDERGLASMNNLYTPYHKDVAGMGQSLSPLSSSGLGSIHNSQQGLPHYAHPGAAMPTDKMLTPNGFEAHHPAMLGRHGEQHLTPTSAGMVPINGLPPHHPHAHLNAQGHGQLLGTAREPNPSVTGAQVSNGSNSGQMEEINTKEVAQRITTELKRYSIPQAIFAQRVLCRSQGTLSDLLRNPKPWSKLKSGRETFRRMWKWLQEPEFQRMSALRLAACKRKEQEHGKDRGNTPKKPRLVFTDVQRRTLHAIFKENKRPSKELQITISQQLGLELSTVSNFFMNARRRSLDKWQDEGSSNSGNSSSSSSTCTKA
Sequence of Hypoxia-inducible factor 1-alpha (Homo sapiens) (Q16665 whole entry, looked up): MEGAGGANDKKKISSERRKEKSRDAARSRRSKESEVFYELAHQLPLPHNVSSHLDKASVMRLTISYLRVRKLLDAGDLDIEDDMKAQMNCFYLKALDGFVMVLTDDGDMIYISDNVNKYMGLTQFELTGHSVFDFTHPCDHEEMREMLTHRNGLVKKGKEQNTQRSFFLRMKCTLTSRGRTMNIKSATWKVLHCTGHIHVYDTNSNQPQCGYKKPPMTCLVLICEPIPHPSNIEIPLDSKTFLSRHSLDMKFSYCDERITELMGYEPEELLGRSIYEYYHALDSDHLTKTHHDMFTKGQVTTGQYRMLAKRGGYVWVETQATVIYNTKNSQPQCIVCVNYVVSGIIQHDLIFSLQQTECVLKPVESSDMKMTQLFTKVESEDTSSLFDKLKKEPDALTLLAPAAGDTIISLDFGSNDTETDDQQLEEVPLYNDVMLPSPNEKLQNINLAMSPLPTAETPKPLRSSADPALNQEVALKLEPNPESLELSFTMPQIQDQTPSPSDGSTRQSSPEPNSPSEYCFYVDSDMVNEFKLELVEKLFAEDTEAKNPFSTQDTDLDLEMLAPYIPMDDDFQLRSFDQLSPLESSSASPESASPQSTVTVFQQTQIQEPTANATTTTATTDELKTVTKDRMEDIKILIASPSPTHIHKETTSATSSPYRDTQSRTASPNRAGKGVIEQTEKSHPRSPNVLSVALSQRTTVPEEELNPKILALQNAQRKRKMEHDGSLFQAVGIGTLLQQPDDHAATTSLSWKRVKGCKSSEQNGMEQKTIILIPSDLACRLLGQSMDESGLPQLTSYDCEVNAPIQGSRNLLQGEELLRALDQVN
Sequence of Transcription factor Sp1 (Homo sapiens) (P08047 whole entry, looked up): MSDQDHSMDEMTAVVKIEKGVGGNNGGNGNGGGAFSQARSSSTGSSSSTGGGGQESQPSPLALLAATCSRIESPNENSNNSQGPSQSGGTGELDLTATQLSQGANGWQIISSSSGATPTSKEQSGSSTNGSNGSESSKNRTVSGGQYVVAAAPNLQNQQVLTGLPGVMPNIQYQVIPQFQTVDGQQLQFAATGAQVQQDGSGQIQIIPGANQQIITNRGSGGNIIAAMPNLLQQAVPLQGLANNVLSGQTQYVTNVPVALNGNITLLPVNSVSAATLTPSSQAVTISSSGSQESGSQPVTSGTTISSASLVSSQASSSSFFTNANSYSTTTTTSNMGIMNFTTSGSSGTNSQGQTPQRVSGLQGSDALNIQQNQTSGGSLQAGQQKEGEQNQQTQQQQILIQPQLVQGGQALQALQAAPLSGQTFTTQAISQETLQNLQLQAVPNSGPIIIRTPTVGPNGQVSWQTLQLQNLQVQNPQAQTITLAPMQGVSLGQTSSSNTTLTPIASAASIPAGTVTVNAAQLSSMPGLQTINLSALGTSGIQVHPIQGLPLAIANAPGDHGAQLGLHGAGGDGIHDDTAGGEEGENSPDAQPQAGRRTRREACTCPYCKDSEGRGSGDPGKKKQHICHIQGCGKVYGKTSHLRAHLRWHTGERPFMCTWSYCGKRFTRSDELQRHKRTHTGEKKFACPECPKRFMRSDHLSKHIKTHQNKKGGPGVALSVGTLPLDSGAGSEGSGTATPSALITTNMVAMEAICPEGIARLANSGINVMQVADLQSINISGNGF

[Cl][Dy]([Cl])[Cl]
not listed: [19] | [20]
inactive: all other assays above

C=CCOCC(O)CO (configuration not stated)
not listed: [20]
inactive: all other assays above

CC1COC(=O)O1 (configuration not stated)
active: [12] 40.3 µM
not listed: [10]
inactive: all other assays above

CC(=N[Si](C)(C)C)O[Si](C)(C)C
not listed: [9] | [16]
inactive: all other assays above

COc1ccccc1O
not listed: [11] | [12]
inactive: all other assays above

CCCCCC(=O)O[C@]1(C(C)=O)CC[C@H]2[C@@H]3CCC4=CC(=O)CC[C@]4(C)[C@H]3CC[C@@]21C
inactive: [2] | [5] | [6] | [8] | [20] | [13] | [15]
active: [1] 57.7 µM | [3] 55.1 µM | [4] 16.3 µM | [7] 33.2 µM | [19] 32 µM | [9] 13 µM | [11] 22.8 µM | [12] 0.239 µM | [14] 59.6 µM | [17] 33.2 µM | [18] 60 µM

NC(=O)c1cccnc1
active: [12] 32.3 µM
not listed: [9]
inactive: all other assays above

CCc1cccc(O)c1
active: [12] 28.1 µM
not listed: [3]
inactive: all other assays above

C=C1CC/C=C(\C)CC[C@@H]2[C@@H]1CC2(C)C
active: [2] 81.9 µM | [12] 26.6 µM
not listed: [3] | [17] | [18] | [20]
inactive: all other assays above

CCCCC/C=C\C=C\C(=O)OCC
active: [1] 64 µM | [2] 79.6 µM | [7] 78.5 µM | [19] 46.7 µM | [9] 55.1 µM | [11] 62.9 µM | [12] 1.51 µM | [20] 4.97 µM | [14] 28.4 µM | [15] 28.7 µM
inactive: [3] | [5] | [6] | [8] | [13] | [16] | [17] | [18]

C=C/C(C)=C/C/C=C(\C)CCC=C(C)C
active: [12] 3.8 µM
not listed: [11] | [19]
inactive: all other assays above

O=c1cc[nH]cc1
active: [12] 21 µM
not listed: [5] | [19]
inactive: all other assays above

C[C@H](CCC(=O)O)[C@H]1CC[C@H]2[C@@H]3CC[C@@H]4C[C@H](O)CC[C@]4(C)[C@H]3CC[C@]12C
active: [4] 27.4 µM | [8] 146 µM | [19] 25.6 µM | [9] 26.4 µM | [11] 27.5 µM | [12] 3.75 µM | [15] 168 µM | [18] 25.3 µM
not listed: [7]
inactive: all other assays above

Brc1cc(Br)cc(Br)c1
not listed: [4] | [5] | [9] | [10] | [12]
inactive: all other assays above
